Sampled rows, rich in hits. Any-hit rate of the full collection: about 2.3%.
Pol beta inh: qHTS Assay for Inhibitors of DNA Polymerase Beta | Pol beta primer extension/strand displacement, fluorescence kinetic | AID 485314, 2010 | 1.3% of 340,000 active | P06746 | Potency, µM (titrated, usually from 114 µM), for the others: top-dose activity change, negative = inhibition, usual class: inhibitors; note: % is set by controls: 0 for no effect and ±100 for the full control effect
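Curves were derived by four-parameter Hill fits of normalized qHTS data. The kinetic fluorescent primer-extension read was taken at 0 and 10 min after 50 nM substrate, following a 15 min room-temperature preincubation of 10 nM enzyme with compounds.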
POLI inh: qHTS for Inhibitors of Polymerase Iota | DNA polymerase iota (Homo sapiens), Q9UNA4 | Pol iota fluorescent replication assay, 10 min | Potency, µM (top dose mostly 115 µM), for inactives: at the top dose activity, negative = inhibition, usual class: inhibitors | 1% of 390,000 active | AID 588590, 2011
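Pol iota at 10 nM preincubated 15 min with compounds at room temperature; reaction started with fluorescent substrate, 50 nM final. Fluorescence read kinetically at 0 and 10 min; buffer-only wells as negative control.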
Pol kappa inh: qHTS for Inhibitors of Polymerase Kappa; DNA polymerase kappa (Homo sapiens), Q9UBT6; purified Pol kappa, fluorescent DNA synthesis assay, 10 min; Potency, µM (titrated, usually from 107 µM), for the others: at the top dose activity, negative = inhibition, most hits filed as inhibitors; 0.53% of 400,000 active; note: % is set by controls: 0 for no effect and ±100 for the full control effect
Target sequence (Q9UBT6 whole entry, looked up): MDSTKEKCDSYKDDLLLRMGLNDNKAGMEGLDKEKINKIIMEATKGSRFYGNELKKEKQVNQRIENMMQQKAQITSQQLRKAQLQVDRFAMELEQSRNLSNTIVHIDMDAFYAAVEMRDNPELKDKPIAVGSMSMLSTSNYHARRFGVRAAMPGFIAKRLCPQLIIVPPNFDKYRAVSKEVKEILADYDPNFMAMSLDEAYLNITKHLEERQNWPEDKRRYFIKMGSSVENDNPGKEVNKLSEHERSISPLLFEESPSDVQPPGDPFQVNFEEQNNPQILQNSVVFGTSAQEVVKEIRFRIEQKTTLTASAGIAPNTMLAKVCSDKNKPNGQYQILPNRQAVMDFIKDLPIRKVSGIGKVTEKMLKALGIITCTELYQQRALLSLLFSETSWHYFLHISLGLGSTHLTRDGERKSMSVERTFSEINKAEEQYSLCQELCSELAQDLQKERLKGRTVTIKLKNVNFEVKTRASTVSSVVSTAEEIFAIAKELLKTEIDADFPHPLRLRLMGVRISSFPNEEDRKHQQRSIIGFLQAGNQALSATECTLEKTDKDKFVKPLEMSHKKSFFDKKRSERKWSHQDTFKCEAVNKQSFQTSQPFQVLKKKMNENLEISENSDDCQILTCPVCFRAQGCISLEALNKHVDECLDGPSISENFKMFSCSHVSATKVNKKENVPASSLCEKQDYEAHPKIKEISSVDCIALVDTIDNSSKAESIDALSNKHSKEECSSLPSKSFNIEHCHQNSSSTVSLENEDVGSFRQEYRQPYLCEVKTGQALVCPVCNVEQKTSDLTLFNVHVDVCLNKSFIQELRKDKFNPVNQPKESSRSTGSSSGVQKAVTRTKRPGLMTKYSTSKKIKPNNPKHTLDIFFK
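Kinetic fluorescence screen: compound preincubated 15 min RT with 10 nM enzyme; 50 nM substrate (final) initiates; reads at 0/10 min.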
WRN inhibitor: qHTS for Inhibitors of WRN Helicase. Bifunctional 3'-5' exonuclease/ATP-dependent helicase WRN (Homo sapiens), Q14191. WRN helicase unwinding, fluorescent forked duplex, kinetic. Potency, µM (highest dose often 114 µM), without a hit: at the top dose activity change, negative = inhibition, most hits filed as inhibitors. 0.46% of 360,000 active; note: % is set by controls: 0 for no effect and ±100 for the full control effect; nearly all actives have a fitted effect of over 55% in size
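Fluorescence dequenching readout, ex 525 nm/em 598 nm, kinetic mode: forked duplex DNA (100 nM final) with adjacent fluorophore and quencher unwound by WRN (20 nM final) with 2 mM ATP. Compound preincubation 15 min, room temperature.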
POLH inh: qHTS for Inhibitors of Polymerase Eta; DNA polymerase eta (Homo sapiens), Q9Y253; Potency, µM (titrated, usually from 114 µM), for inactives: at the top dose activity change, negative = inhibition, usual class: inhibitors; recombinant Pol eta, fluorescent DNA replication assay; 1.2% of 390,000 active; note: % is set by controls: 0 for no effect and ±100 for the full control effect
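Fluorescent replication assay: 50 nM final substrate added after a 15 min room-temperature compound preincubation with 10 nM enzyme. Signal taken at 0 min and again at 10 min.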
The depositor's hits bear a star; ? = inconclusive; · = not tested or not shown; ! = not confirmed by another sample; [ ] = another dose, or the depositor's remark. Calls come from the whole dose curve; as a rule, active = well fitted curve in the direction sought with a large enough effect; inconclusive = small, poorly fitted or top-dose-only effect, or another doubt; inactive = no such curve, though single readings can be large; an effect the other way counts as inactive or inconclusive. Potency is the fitted concentration of half-maximal effect.

SMILES | Pol beta inh | POLI inh | Pol kappa inh | WRN inhibitor | POLH inh
O=C(N/N=C\c1ccncc1)c1ccc(Br)s1 | -18.7% | 21.0% | 8.2% | -5.4% | -9.8%
CC1CCC/C(=C\Nc2ccc(O)cc2)C1=O (centres undefined) | 6.6% | 8.91µM* | -20.2% | -4.9%[11.6 µM] | -0.5%
COc1ccc(OC)c2sc(NC(=O)c3cccc(N4C(=O)CCC4=O)c3)nc12 | ? | 28.2µM* | -21.2% | ? | ?
Cc1ccc(NC(=O)CN(C)C(=O)Cn2ncc(Cl)c(Cl)c2=O)cc1 | ? | 44.7µM* | -16.1% | ? | ?
CCOC(=O)CN(Cc1cc(OC)cc(N(C)C)c1OC)C(=O)C1CC(CO[Si](C)(C)C(C)(C)C)=CN1C(=O)OC(C)(C)C (centres undefined) | · | -18.5% | -3.1% | · | ·
COc1ccc(C2C=C(c3ccccc3)Nc3nc(NS(=O)(=O)c4ccccc4)nn32)cc1 (centres undefined) | 11.7% | 18.3% | -10.0% | · | 89.1µM*
CC[C@H](C)[C@H](NC(=O)[C@H](Cc1ccc(O)cc1)NC(=O)[C@H](Cc1cnc[nH]1)NC(=O)[C@H](CCCNC(=N)N)NC(=O)[C@H](CC(C)C)NC(=O)[C@H](C)NC(=O)[C@H](CO)NC(=O)[C@H](Cc1ccc(O)cc1)NC(=O)[C@H](Cc1ccc(O)cc1)NC(=O)[C@H](CCCNC(=N)N)NC(=O)[C@H](C)NC(=O)[C@H](CC(C)C)NC(=O)[C@H](CC(=O)O)NC(=O)[C@H](CCC(=O)O)NC(=O)[C@H](C)NC(=O)[C@@H]1CCCN1C(=O)[C@H](C)NC(=O)[C@H](CC(=O)O)NC(=O)[C@H](CCC(=O)O)NC(=O)CNC(=O)[C@@H]1CCCN1C(=O)[C@H](CC(N)=O)NC(=O)[C@H](CC(=O)O)NC(=O)[C@@H]1CCCN1C(=O)[C@H](CCCCN)NC(=O)[C@H](CO)NC(=O)[C@@H]1CCCN1C(=O)[C@@H](N)Cc1ccc(O)cc1)C(=O)N[C@@H](CC(N)=O)C(=O)N[C@@H](CC(C)C)C(=O)N[C@H](C(=O)N[C@H](C(=O)N[C@@H](CCCNC(=N)N)C(=O)N[C@@H](CCC(N)=O)C(=O)N[C@@H](CCCNC(=N)N)C(=O)N[C@@H](Cc1ccc(O)cc1)C(N)=O)[C@@H](C)O)[C@@H](C)CC | · | · | 7.0%[60.1 µM] | · | ·
O=C(c1cccc(S(=O)(=O)NCc2ccccc2)c1)N1CCN(c2ccccc2Cl)CC1 | · | 89.1µM* | -7.8% | -3.8% | -17.2%
CC(=O)COc1ccc2c(-c3ccccc3)cc(=O)oc2c1C | 26.1% | 78.2% | -20.2% | -14.0% | -3.8%
CCc1ccc(Nc2nnc(SCC(=O)NC(=O)CN3CCCC3=O)s2)cc1 | · | 44.7µM* | -42.7% | -13.4% | 44.7µM*
Cc1ccc(C(=O)Nc2nnc(S(=O)(=O)N3CCCc4ccccc43)s2)cc1 | ? | 100.1% | -11.2% | · | 89.1µM*
CCN(CC)c1ccc(C=C2C(=O)OC(c3ccccc3)OC2=O)cc1 (centres undefined) | 11.7% | 34.0% | -11.1% | 50.1µM* | ?
CCOc1ccccc1NC(=O)Cn1nc(-c2ccco2)ccc1=O | -0.7% | 19.5% | -5.7% | -7.1% | 2.5%
N#Cc1ccc(/C=C2/C=Cc3ccccc32)cc1 | · | 32.3% | -9.4% | · | ·
CC[C@H](C)[C@H](NC(=O)[C@H](CO)NC(=O)[C@H](CC(C)C)NC(=O)[C@@H]1CCCN1C(=O)[C@@H]1CCCN1C(=O)[C@H](CC(=O)O)NC(=O)[C@@H](N)CC(=O)O)C(=O)N[C@@H](CC(=O)O)C(=O)N[C@@H](CC(C)C)C(=O)N[C@H](C(=O)N[C@@H](Cc1ccccc1)C(=O)N[C@@H](Cc1cnc[nH]1)C(=O)N[C@@H](CC(C)C)C(=O)N[C@@H](CC(C)C)C(=O)N[C@@H](CCCNC(=N)N)C(=O)N[C@H](C(=O)N[C@@H](CC(C)C)C(=O)N[C@@H](CC(C)C)C(=O)N[C@@H](CCC(=O)O)C(=O)N[C@@H](CC(C)C)C(=O)N[C@@H](C)C(=O)N[C@@H](CCCNC(=N)N)C(=O)N[C@H](C(=O)N[C@@H](CCC(N)=O)C(=O)N[C@@H](CO)C(=O)N[C@@H](CCC(N)=O)C(=O)N[C@@H](CCCNC(=N)N)C(=O)N[C@@H](CCC(=O)O)C(=O)N[C@@H](CCCNC(=N)N)C(=O)N[C@@H](C)C(=O)N[C@@H](CCC(=O)O)C(=O)N[C@@H](CCC(N)=O)C(=O)N[C@@H](CC(N)=O)C(=O)N[C@@H](CCCNC(=N)N)C(=O)N[C@H](C(=O)N[C@H](C(=O)N[C@@H](Cc1ccccc1)C(=O)N[C@@H](CC(=O)O)C(=O)N[C@@H](CO)C(=O)N[C@H](C(N)=O)C(C)C)[C@@H](C)CC)[C@@H](C)CC)[C@@H](C)O)[C@@H](C)O)[C@@H](C)O | · | · | 8.4%[60.1 µM] | · | ·
CC(C)c1ccc(NS(=O)(=O)c2ccc3[nH]cc(C(=O)N4CCC(C(N)=O)CC4)c(=O)c3c2)cc1 | 50.1µM* | ? | -8.9% | -6.8%[11.6 µM] | 17.8µM*
COc1cc(/C=C/c2nc(C#N)c(N3CCCCCC3)o2)cc(OC)c1OC | -13.4% | -12.2% | -2.8% | · | -17.1%
C/C=C/c1ccc(OCc2cc(=O)n3cc(C)ccc3n2)c(OC)c1 | 35.5µM* | ? | -0.8% | -16.9% | -6.2%
Cc1ccc(NC(=O)CN2C(=O)CSc3ccc(S(=O)(=O)N(C)C)cc32)c(C)c1 | 6.9% | -6.9% | 26.6% | · | -2.4%
O=C(O)c1cccc(NS(=O)(=O)c2ccc(NC(=O)c3ccco3)cc2)c1 | -23.5% | 5.6% | -19.7% | ? | 28.2µM*
CC1(C)CCC2=C(O1)c1ccccc1C(=O)C2=O | -0.2%[57.1 µM] | 7.94µM* | -1.5%[60.1 µM] | · | 22.4µM*
CCCCN(CC)C(=O)c1cc2c(=O)n3ccccc3nc2n1C | 44.7µM* | -24.9% | -27.5% | · | -11.8%
Cc1nc2ccccc2n1CC(O)Cn1c2ccccc2c2ccccc21 (centres undefined) | -1.7% | 100µM* | -25.5% | -18.2% | -15.4%
Cc1ccc(C2C(C#N)=C(N)SC(N)=C2C#N)cc1 | 0.1% | 3.3% | -10.4% | -29.1% | -4.5%
O=c1cc(-c2cccc(O)c2O)oc2ccccc12 | · | · | 12.6µM* | · | ·
SMILES | Pol beta inh | POLI inh | Pol kappa inh | WRN inhibitor | POLH inh
C/C(=N/Nc1ccc(C(=O)O)cc1)c1ccc(O)c(O)c1O | 22.4µM* | -12.9% | -26.6% | ? | ?
COc1cc(/C=N/Nc2ccccn2)ccc1O | -13.6% | 28.7% | -10.4% | 9.3% | -15.1%
Cc1cc(-c2csc(N)n2)c(C)n1C | 0.4% | ? | -15.9% | ? | ?
COc1ccc(NC(=O)Cn2c(=O)oc3cc(S(=O)(=O)N4CCC(C)CC4)ccc32)c(OC)c1 | -1.1% | 11.7% | -4.7% | · | -22.1%
Cc1ccc(S(=O)(=O)c2nnn3c2nc(N2CCC(C)CC2)c2cc(Cl)ccc23)cc1C | 2.5% | 19.5% | 3.1% | · | -15.5%
O=c1c(C(c2nnnn2C2CCCCC2)N2CCCCC2)coc2ccc(Cl)cc12 (centres undefined) | 100µM* | 8.2% | -9.1% | 0.8% | -13.3%
COc1ccc(NC(=O)COC(=O)c2cc3c(s2)CCC3)cc1 | · | 31.6µM* | ? | -22.3% | 44.7µM*
CC(C)CNC(=O)C1Nc2ccccc2C2C=CCC12 (centres undefined) | · | ? | -15.0% | 4.9% | -15.2%
COc1ccc(CCNC(=O)c2ccc(Cl)cc2)cc1OC | 0.9% | 98.8% | -6.6% | 5.3% | 5.4%
COC(=O)N/N=C/c1ccc(OC(=O)/C=C/c2ccco2)cc1 | 11.2µM* | 35.5µM* | ? | ? | ?
Cc1cccc(Cn2ccn(Cc3ccc(Cl)cc3)c(=O)c2=O)c1 | 25.1µM* | 7.0% | -2.1% | · | 20.1%
Cc1cc(Cl)n2c(nc3ccccc32)c1C#N | 89.1µM* | 22.4µM* | -4.5% | ? | 39.8µM*
CCN1/C(=C/c2ccc3cc(C)ccc3[n+]2CC)Sc2cc(C)ccc21 | ? | ? | -18.1% | 50.1µM* | ?
O=[N+]([O-])c1ccc(Cl)c(S(=O)(=O)Nc2ccc(S(=O)(=O)N3CCOCC3)cc2)c1 | -0.8% | 131.1% | -0.5% | -5.0% | -15.3%
COCc1c(C(=O)OCC(=O)c2ccc[nH]2)oc2ccccc12 | · | 28.1% | 0.4% | 9.2% | -18.9%
O=c1oc(-c2ccc(C(F)(F)F)cc2)nn1Cc1cc(Cl)ccc1O | · | · | 8.9%[60.1 µM] | · | ·
O=C(COC(=O)c1ccc(NS(=O)(=O)c2cccs2)cc1)Nc1nc2c(F)c(F)c(F)cc2s1 | 28.2µM* | 39.8µM* | ? | -34.6% | 20µM*
CCOc1ccccc1NC(=O)c1cn(C2CCCC2)c(=O)c2c1c1ccccc1n2C | 0.5% | 2.3% | 14.1% | · | -17.7%
O=[N+]([O-])c1cc(/C=N\Nc2nc(-c3ccccc3)cs2)ccc1O | 39.8µM* | ? | -25.1% | ? | 79.4µM*
C=CCOc1c(Br)cc(/C=C2/C(=O)ON=C2C)cc1OC | -0.4% | 89.1µM* | -2.5% | -15.9%[11.6 µM] | -11.5%
O=C(O)c1cc(S(=O)(=O)O)ccc1O | 3.2% | 0.6% | -13.8% | 2.4% | -10.5%
COc1cc(C2CC(=O)Oc3c2c(=O)n(C)c2ccccc32)cc(OC)c1OC (centres undefined) | ? | 46.1% | 0.4% | -1.6% | -18.3%
COc1cccc(C(=O)n2nc(-c3ccco3)nc2NCc2cccs2)c1 | 12.5% | 22.2% | 7.5% | · | -19.8%
CCn1cc(C(=O)O)c(=O)c2cc(F)c(N3CCN(C(=O)Nc4ccccc4)CC3)cc21 | -11.7% | -0.7%[58.9 µM] | -1.9% | 3.6% | -7.8%
CCOC(=O)CNC(=O)C1CCCCC1 | · | 21.2% | 2.6% | · | ·
S=c1nc(C2CC2)[nH]c2ccccc12 | ? | ? | -32.0% | -22.7%[57.1 µM] | 25.1µM*
CCCCC1=CC2=C(c3ccco3)C(=O)C(C)(OC(=O)c3ccc(OC)cc3)C(=O)C2=CN1C1CCCCC1 (centres undefined) | ? | 39.4% | -21.3% | 3.1% | -1.5%
CCOC(=O)Cc1cc(=O)n(-c2nc3ccccc3s2)[nH]1 | 44.7µM* | 89.1µM* | 79.4µM* | -28.7%[57.1 µM] | ?
CCOc1cccc(C=NNc2ccc(S(=O)(=O)Nc3ccccc3C(=O)O)cc2[N+](=O)[O-])c1O | · | 8.4% | 7.0% | -7.9% | -29.0%
Cc1cc(C)c(/C=C/c2onc(C)c2S(=O)(=O)N2CCC(C(=O)N3CCN(c4ccccc4)CC3)CC2)c(C)c1 | -16.8% | 43.8% | -16.5%[60.1 µM] | · | -14.8%

Assay outcomes (PubChem BioAssay)
